Results: PubChem BioAssay (NCI)
About 83,000 compounds went through this panel and 20% of them were active in at least one assay; those are over-represented in the sample as a whole.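 Cell lines were cultured in 96-well plates, exposed to a single compound concentration, and assessed for percent growth 48 hours later.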 Values without a mark were called inactive. The source made the active and inactive calls. Rule for the calls: active = growth percent below 10; inactive = the rest.

Legend:
Experiment in all cases: NCI-60 one-dose screen, 48 h (100 = growth as untreated, 0 = no growth, -100 = all killed)
Settings in all cases: 10 µM unless noted
[1] = test system: HCT-15 colon
[2] = test system: HT29 colon
[3] = test system: SNB-75 CNS
[4] = test system: SNB-19 CNS
[5] = test system: U251 CNS
[6] = test system: PC-3 prostate
[7] = test system: SK-MEL-5 melanoma
[8] = test system: UACC-62 melanoma
[9] = test system: LOX IMVI melanoma
[10] = test system: SK-MEL-28 melanoma

| Structure (SMILES) | growth [1] | growth [2] | growth [3] | growth [4] | growth [5] | growth [6] | growth [7] | growth [8] | growth [9] | growth [10] |
| --- | --- | --- | --- | --- | --- | --- | --- | --- | --- | --- |
| Cc1cc[n+](CCCC[n+]2ccc(C)cc2)cc1 | 93% | 113% | 106% | 107% | 102% | 88.7% | 99.2% | 97.5% | 94.4% | 105% |
| COc1cc(/C=C/C(=O)c2c(C)[n+]([O-])c3ccccc3[n+]2[O-])ccc1O | 93.5% | 161% | 162% | 111% | 90.8% | 90.6% | 81.6% | 110% | 92.6% | 117% |
| CCOC(=O)c1[nH]c(-c2ccc(Cl)cc2)cc1-c1cccnc1 | 21.8% | 6.32% (active) | -1.8% (active) | 52.9% | 20.8% | 14% | 27.1% | 38.8% | 48.5% | 47.8% |
| CCCCOc1nc2ccc(Cl)cc2cc1/C=C/C(=O)/C=C/c1ccc(OC)cc1 | 91.5% | 71.6% | 97.9% | 105% | 80.5% | 88.9% | 93.9% | 78.9% | 71.5% | 107% |
| O[C@@H]1CCO[C@H](c2ccc3ccccc3c2)C1 | 85.9% | 100% | 97.2% | 101% | 96.7% | 95.5% | 102% | 100% | 102% | 111% |
| COc1ccc(/C(=C/c2cc(OC)c(OC)c(OC)c2)[N+](=O)[O-])cc1 | -41.3% (active) | -14.2% (active) | 49.2% | 55.2% | 5.34% (active) | 35.1% | 70.7% | -7.25% (active) | -80.3% (active) | 1.77% (active) |
| Cc1c(Cl)ccc2c(C(=O)Cl)cc(-c3ccccc3)nc12 | 101% | 116% | 97.4% | 98.6% | 96.6% | 96% | 96.5% | 92.7% | 94.9% | 103% |
| O=[N+]([O-])c1ccc(NS(=O)(=O)c2ccccc2)c2ccccc12 | 46.8% | 57.5% | 42.5% | 48.4% | 37.5% | 53.2% | 0.136% (active) | 22.7% | 43.8% | 37.5% |
| CCc1cccc(-c2ccccc2)c1 | 103% | 114% | 105% | 107% | 106% | 99% | 111% | 103% | 109% | 120% |
| Cc1ccc2nc(-c3ccc(-n4on4-c4ccc(/C=C/c5ccc(-n6on6-c6ccc(-c7nc8ccc(C)cc8s7)cc6)cc5S(=O)(=O)O)c(S(=O)(=O)O)c4)cc3)sc2c1 | 109% | 113% | 107% | 117% | 115% | 98% | 107% | 105% | 97% | 107% |
| CCc1c(C)c2cc3c(c(C)c2oc1=O)OCC(=O)N3 | 67.2% | 64.1% | 14.3% | 64.3% | 62% | 80.4% | 81.1% | 69.6% | 65.3% | 92.7% |
| CC(C(C(=O)N1CCCCC1)N1CCCCC1)N1CCCCC1 (stereo not given) | 107% | 105% | 100% | 103% | 97.9% | 107% | 112% | 102% | 107% | 107% |
| CO[C@H]1/C=C/C=C/C=C/C[C@H](OC(=O)[C@@H](C)NC(=O)C2CCCCC2)[C@H](C)[C@@H](O)/C(C)=C\CCC2=CC(=O)C=C(NC(=O)C1)C2=O | 6.39% (active) | -28.8% (active) | -20.2% (active) | 2.4% (active) | -19.6% (active) | -2.95% (active) | -57% (active) | 2.09% (active) | -38.8% (active) | -3.36% (active) |
| Cc1cccc(CC(=O)c2ccccc2)n1 | 93.2% | 82.1% | 84.6% | 88.7% | 89.6% | 80.5% | 96.6% | 74.7% | 76.5% | 105% |
| Nc1nc(Cl)cc(NCc2ccc(CNc3cc(Cl)nc(N)n3)cc2)n1 | 100% | 110% | 78.3% | 100% | 98.6% | 109% | 58.4% | 98.3% | 79.5% | 120% |
| NS(=O)(=O)c1ccc(Nc2nc(O)c(/C=C3\C=Nc4ccccc43)s2)cc1 | 107% | 114% | 93.7% | 91.6% | 94.6% | 92.1% | 101% | 82.6% | 97.3% | 110% |
| COc1cc(NC(C)CCCN2C(=O)c3ccccc3C2=O)c2nccc(C)c2c1OC (stereo not given) | 102% | 107% | 102% | 109% | 101% | 58.6% | 69.5% | 84% | 82.8% | 113% |
| CN(C)C(=O)Nc1nc2cc(Cl)c(Cl)cc2[nH]1 | 26.1% | 5.63% (active) | 14.7% | 27% | 25.6% | 18.9% | 19% | 23.1% | 47.8% | 73.4% |
| COC(=O)c1oc2c(C(=O)/C=C/c3ccc(OC)cc3)c(OCCN3CCOCC3)ccc2c1C | -57% (active) | -20.4% (active) | -26.8% (active) | -2.78% (active) | -81.7% (active) | 8.1% (active) | -100% (active) | -0.039% (active) | -85.3% (active) | 4.47% (active) |
| CC1(C)N=C(N)N=C(N)N1c1ccc(F)c(C(F)(F)F)c1 | 45.8% | 19.3% | 59% | 44% | 47.2% | 34.3% | 22.8% | 24.3% | 21.4% | 97.8% |
| COc1cc2c(cc1OCCCCC(=O)Nc1ccc(-c3nc4ccccc4s3)cc1)N=C[C@@H]1CCCN1C2=O | 10.6% | -9.12% (active) | -67.7% (active) | 14.1% | 7.5% (active) | -4.92% (active) | -99.3% (active) | -70.9% (active) | 1.99% (active) | -44% (active) |
| O=[N+]([O-])c1cccc2cc(S(=O)(=O)O)ccc12 | 103% | 87.5% | 118% | 106% | 94.7% | 84% | 103% | 100% | 92.1% | 111% |
| CN1CCN(CC(=O)N(C)c2ccc(N=C(c3ccccc3)c3c(O)[nH]c4ccc(C#N)cc34)cc2)CC1 | 64.7% | 10.7% | 3.45% (active) | 61.1% | 35.8% | 36.4% | 25.8% | 68.1% | 13.2% | 53% |
| CN(C)CCCOc1c(Br)cc(/C=C/C(=O)N(C)CCc2cc(Br)c(OCCCN(C)C)c(Br)c2)cc1Br | 9.92% (active) | -19.1% (active) | 73.3% | 48.6% | 7.24% (active) | 65.1% | 64.4% | -26.5% (active) | -23.1% (active) | -49.4% (active) |
| CCCCCC/C=N/Nc1ccc([N+](=O)[O-])cn1 | 102% | 81.5% | 105% | 108% | 110% | 93.2% | 113% | 102% | 83.2% | 109% |
| COc1ccccc1S(=O)(=O)Nc1ccc2c3c(cc(-c4cnn(C5CC5)c4)nc13)C(=O)N2C | 62.7% | 44% | 19.2% | 77.6% | 81.6% | 61.3% | 57.5% | 35.4% | 47.5% | 77% |
| CC(=O)c1cc2c(N)c(C(=O)Nc3cccc(Cl)c3)sc2nc1C | 72.4% | 82.3% | 82.6% | 91.3% | 91.4% | 74.4% | 43.2% | 56.2% | 89.5% | 92.9% |
